Data on 6 compounds can be found in PubChem BioAssay (EPA / NIEHS).

Results filed as inconclusive are left out. The source holds several records for some structures; these can differ, active in one and inactive in another. Calls of active or inactive are those of the source. The calls were made as follows, unless noted: active = hit-call score of the fitted dose curve at least 0.9, where 1 is the maximum; inactive = score below 0.9.

Test [1] in a line: ATG_TGFb_CIS: Attagene CIS-FACTORIAL HepG2 Assay for human Transforming Growth Factor (TGF) (AID 2282967). Particulars: HepG2 Attagene CIS TGFb reporter, mRNA transcription; actives raise or lower the signal. A digest of the protocol: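 Readout: fluorescently labeled reporter cDNA fragments resolved by capillary electrophoresis after RT-PCR. Transfected HepG2 cells dosed for 24 h; endogenous TF activity at TGFB1-linked cis element; gain or loss fitted relative to DMSO.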

Test [2] has as its target X-box-binding protein 1 (Homo sapiens) (UniProt P17861). In words: ATG_Xbp1_CIS: Attagene CIS-FACTORIAL HepG2 Assay for human X-box Binding Protein 1 (XBP1) (AID 2282972). Particulars: HepG2 XBP1 cis-element reporter, Attagene multiplex; actives raise or lower the signal. A digest of the protocol: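 HepG2 cells transiently transfected with multiple cis-element reporter units report endogenous TF activity; 24 h exposure, then reporter mRNA measured by RT-PCR, 6-FAM labelling, HpaI digestion and capillary electrophoresis. Bidirectional fitting versus DMSO.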

Test [3] can be described thus: ATG_M_19_TRANS: Attagene TRANS-FACTORIAL HepG2 Assay for M19 Transcription Factor (Internal Marker) (AID 2282974; active = hit-call score of the fitted dose curve at least 0.9, where 1 is the maximum). Particulars: HepG2 Attagene TRANS-FACTORIAL M19 internal marker reporter. A digest of the protocol:
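24 h chemical exposure of transiently transfected HepG2 (MRTU library). RNA → oligo(dT) RT → PCR → 6-FAM labelling → HpaI cut → CE fluorescence. Positive-direction fit vs DMSO baseline; background internal-marker readout.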

Test [4] has as its target Glucocorticoid receptor (Homo sapiens) (UniProt P04150). In words: ATG_GR_TRANS: Attagene TRANS-FACTORIAL HepG2 Assay for human Glucocorticoid Receptor (GR) (AID 2282978; active = hit-call score of the fitted dose curve at least 0.9, where 1 is the maximum;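 also: activators score as hits since higher reporter transcript over DMSO is fitted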). Particulars: HepG2 Attagene TRANS GR reporter, mRNA transcription. A digest of the protocol: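 Transient MRTU transfection of HepG2 (GAL4-UAS reporters, exogenous NR-GAL4 chimeras), 24 h dosing. Readout: reporter transcript via RT-PCR + capillary electrophoresis fluorescence. Positive direction vs DMSO baseline.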

The target of test [5] is Bile acid receptor (Homo sapiens) (UniProt Q96RI1). In words: ATG_FXR_TRANS: Attagene TRANS-FACTORIAL HepG2 Assay for Farnesoid X Receptor (FXR) (AID 2282979; active = hit-call score of the fitted dose curve at least 0.9, where 1 is the maximum;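 also: hits raise reporter mRNA above DMSO so AC50 marks FXR activation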). Particulars: HepG2 Attagene TRANS FXR-GAL4 reporter transcription. Summed up: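 Transient transfection of HepG2 with multiplexed GAL4-UAS reporter units; exogenous FXR-GAL4 chimera. Dose 24 h → TriZol RNA → oligo(dT) RT → PCR, 6-FAM primer extension, HpaI cut → CE. Gain vs DMSO.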
Bile acid receptor (Homo sapiens), sequence (Q96RI1 whole entry, looked up, the tested form may be a part): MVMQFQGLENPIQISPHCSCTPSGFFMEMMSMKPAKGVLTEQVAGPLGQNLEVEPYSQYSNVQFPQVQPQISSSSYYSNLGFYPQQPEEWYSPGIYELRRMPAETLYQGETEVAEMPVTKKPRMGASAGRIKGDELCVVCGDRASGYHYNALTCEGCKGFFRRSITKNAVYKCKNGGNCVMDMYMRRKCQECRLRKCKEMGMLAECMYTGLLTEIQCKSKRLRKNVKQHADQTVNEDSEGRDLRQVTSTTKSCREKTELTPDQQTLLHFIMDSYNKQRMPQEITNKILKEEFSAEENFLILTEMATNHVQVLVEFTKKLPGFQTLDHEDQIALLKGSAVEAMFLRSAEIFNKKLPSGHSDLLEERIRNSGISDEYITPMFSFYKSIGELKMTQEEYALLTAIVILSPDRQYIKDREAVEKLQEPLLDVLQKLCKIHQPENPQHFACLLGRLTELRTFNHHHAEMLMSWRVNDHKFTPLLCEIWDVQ

Test [6] concerns the target Oxysterols receptor LXR-alpha (Homo sapiens) (UniProt Q13133). The test can be described thus: ATG_LXRa_TRANS: Attagene TRANS-FACTORIAL HepG2 Assay for human Liver X Receptor alpha (LXRa) (AID 2282980; active = hit-call score of the fitted dose curve at least 0.9, where 1 is the maximum). Particulars: HepG2 Attagene TRANS reporter, LXRa transactivation. Summed up: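 Transfect HepG2 with GAL4-UAS multiplex reporter constructs (TRANS format, chimeric receptor-GAL4); treat 24 h; extract RNA, reverse-transcribe, PCR-amplify, FAM-label, HpaI-digest; resolve fragments by capillary electrophoresis. Upward response vs DMSO.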

In test [7] the target is Oxysterols receptor LXR-beta (Homo sapiens) (UniProt P55055). The test can be described thus: ATG_LXRb_TRANS: Attagene TRANS-FACTORIAL HepG2 Assay for human Liver X Receptor beta (LXRb) (AID 2282981; active = hit-call score of the fitted dose curve at least 0.9, where 1 is the maximum). Particulars: HepG2 Attagene TRANS GAL4-LXRb reporter, mRNA. A digest of the protocol:
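In this TRANS format, exogenous chimeric NR-Gal4 protein activity, not endogenous factors, drives reporter expression in transfected human HepG2 cells. Exposure lasted 24 h; reporter mRNA was read by fluorescent capillary electrophoresis.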

Test [8] concerns the target Hepatocyte nuclear factor 4-alpha (Homo sapiens) (UniProt P41235). The test can be described thus: ATG_HNF4a_TRANS: Attagene TRANS-FACTORIAL HepG2 Assay for human Hepatocyte Nuclear Factor 4 alpha (HNF4a) (AID 2282982; active = hit-call score of the fitted dose curve at least 0.9, where 1 is the maximum). Particulars: HepG2 HNF4a transactivation reporter, mRNA readout. Summed up: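 Cells used were human HepG2, transiently carrying GAL4-UAS reporter units read out against exogenous NR-GAL4 chimeras. Reporter transcript levels after 24 h dosing were quantified by fluorescent RT-PCR and capillary electrophoresis.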

Test [9] is described as follows: ATG_M_06_TRANS: Attagene TRANS-FACTORIAL HepG2 Assay for M06 Transcription Factor (Internal Marker) (AID 2282983; active = hit-call score of the fitted dose curve at least 0.9, where 1 is the maximum). Particulars: HepG2 Attagene TRANS M06 internal marker reporter. A digest of the protocol:
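Transfect HepG2 with MRTUs → dose compounds 24 h → isolate RNA, oligo(dT) RT → PCR with reporter primers → 6-FAM primer extension → HpaI digest → CE fragment analysis. Positive direction vs DMSO.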

Test [10] in a line: ATG_M_32_TRANS: Attagene TRANS-FACTORIAL HepG2 Assay for M32 Transcription Factor (Internal Marker) (AID 2282984; active = hit-call score of the fitted dose curve at least 0.9, where 1 is the maximum;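 also: transcript level of a background control reporter unit measured by RT-PCR and capillary electrophoresis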). Particulars: HepG2 Attagene TRANS M32 internal marker reporter. A digest of the protocol: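 Human hepatoma HepG2, transient MRTU transfection, 24 h treatment. RNA → RT-PCR → fluorescent primer extension → HpaI digest (2 h, 37 C) → CE. Positive-direction fit vs DMSO.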

Test [11] concerns the target Transcriptional activator Myb (Homo sapiens) (UniProt P10242). The test can be described thus: ATG_Myb_CIS: Attagene CIS-FACTORIAL HepG2 Assay for human Myeloblastosis (Myb) Proto-Oncogene Transcription Factor (AID 2282986). Particulars: HepG2 Attagene CIS-FACTORIAL Myb reporter transcription; actives raise or lower the signal. Summed up: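 HepG2, transient MRTU transfection (cis-element promoters, endogenous TF activity), 24 h compound exposure. Readout: reporter mRNA via RT-PCR, 6-FAM labeling, HpaI digest, capillary electrophoresis. Gain/loss fit vs DMSO.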

In test [12] the target is Nuclear respiratory factor 1 (Homo sapiens) (UniProt Q16656). The test can be described thus: ATG_NRF1_CIS: Attagene CIS-FACTORIAL HepG2 Assay for human Nuclear Respiratory Factor 1 (NRF1) Orphan Gene (AID 2282987). Particulars: HepG2 NRF1 cis-element reporter, Attagene multiplex; actives raise or lower the signal. A digest of the protocol: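 Endogenous NRF1-driven reporter transcription measured in transiently transfected human HepG2 liver cells. Readout: reporter mRNA by RT-PCR and capillary electrophoresis with fluorescence detection, 24 h post-dosing. Gain or loss of signal fitted relative to DMSO baseline.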
Nuclear respiratory factor 1 (Homo sapiens), sequence (Q16656 whole entry, looked up): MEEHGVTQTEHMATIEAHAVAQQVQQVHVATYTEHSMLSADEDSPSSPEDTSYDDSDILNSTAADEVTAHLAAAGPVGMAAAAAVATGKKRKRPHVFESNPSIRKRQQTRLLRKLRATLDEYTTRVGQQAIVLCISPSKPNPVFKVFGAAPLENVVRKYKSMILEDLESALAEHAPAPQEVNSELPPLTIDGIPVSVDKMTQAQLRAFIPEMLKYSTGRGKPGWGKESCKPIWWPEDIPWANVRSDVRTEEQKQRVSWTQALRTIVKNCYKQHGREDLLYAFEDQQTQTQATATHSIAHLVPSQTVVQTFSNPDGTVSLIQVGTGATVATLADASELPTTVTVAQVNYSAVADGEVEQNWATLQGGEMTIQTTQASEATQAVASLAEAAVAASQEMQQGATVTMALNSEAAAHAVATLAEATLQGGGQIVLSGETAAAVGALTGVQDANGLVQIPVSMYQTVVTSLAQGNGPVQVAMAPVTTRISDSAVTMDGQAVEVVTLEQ

The nature of test [13]: ATG_NFI_CIS: Attagene CIS-FACTORIAL HepG2 Assay for human Nuclear Factor I (NFI) (AID 2282989). Particulars: HepG2 cis-regulatory reporter, NFI response element transcription; actives raise or lower the signal. Summed up: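 Read-out: reporter mRNA via RT-PCR plus capillary electrophoresis with fluorescence detection. Transiently transfected HepG2 (endogenous TF activity on cis promoters), 24 h compound exposure; gain or loss of signal fitted against DMSO.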

For test [14], the target named is Myc proto-oncogene protein (Homo sapiens) (UniProt P01106). The test can be described thus: ATG_Myc_CIS: Attagene CIS-FACTORIAL HepG2 Assay for human Myelocytomatosis (Myc) Proto-Oncogene Transcription Factor (AID 2282990). Particulars: HepG2, Attagene cis-reporter transcription factor activity; actives raise or lower the signal. A digest of the protocol: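 HepG2 cells transiently transfected with multiple cis-promoter-driven reporter transcription units, so endogenous TF activity is read. After 24 h compound exposure, reporter mRNA was quantified by RT-PCR, 6-FAM labelling, HpaI digestion and capillary electrophoresis; bidirectional fit versus DMSO.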
Myc proto-oncogene protein (Homo sapiens), sequence (P01106 whole entry, looked up): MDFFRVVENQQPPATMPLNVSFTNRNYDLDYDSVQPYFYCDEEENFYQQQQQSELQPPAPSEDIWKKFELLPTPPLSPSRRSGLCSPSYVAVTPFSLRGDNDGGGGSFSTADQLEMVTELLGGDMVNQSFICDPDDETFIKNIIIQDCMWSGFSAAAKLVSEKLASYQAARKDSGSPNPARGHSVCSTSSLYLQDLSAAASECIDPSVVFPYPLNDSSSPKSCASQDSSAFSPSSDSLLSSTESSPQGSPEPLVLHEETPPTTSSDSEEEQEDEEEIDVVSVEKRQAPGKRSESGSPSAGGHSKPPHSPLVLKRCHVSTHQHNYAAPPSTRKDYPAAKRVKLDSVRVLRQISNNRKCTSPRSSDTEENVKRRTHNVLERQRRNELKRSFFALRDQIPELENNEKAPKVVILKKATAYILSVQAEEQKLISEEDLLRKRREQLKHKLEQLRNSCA

Test [15] can be described thus: ATG_TAL_CIS: Attagene CIS-FACTORIAL HepG2 Assay for human TAL Basal Promoter (AID 2282966).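 Also: background control endpoint measuring basal TAL promoter reporter mRNA not a specific factor.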 Particulars: HepG2 Attagene cis-factorial TAL promoter reporter; actives raise or lower the signal. A digest of the protocol: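 Fluorescence of labelled reporter cDNA fragments, resolved by capillary electrophoresis, gave the readout. Human HepG2 liver cells carried transiently transfected cis-element reporter units and were treated for 24 hours; activity was fitted bidirectionally against DMSO.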

The target in test [16] is Estrogen receptor (Homo sapiens) (UniProt P03372). In words: ATG_ERa_TRANS: Attagene TRANS-FACTORIAL HepG2 Assay for human Estrogen Receptor alpha (ERa) (AID 2282970; active = hit-call score of the fitted dose curve at least 0.9, where 1 is the maximum). Particulars: HepG2 Attagene TRANS ERa GAL4 reporter, mRNA. A digest of the protocol:
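Human liver HepG2, transient transfection of multiple GAL4-UAS reporter units; TRANS format (exogenous NR-Gal4 chimera). 24 h dosing. Readout: reporter mRNA, RT-PCR, 6-FAM primer extension, HpaI digest, capillary electrophoresis. Positive direction vs DMSO.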

In test [17] the target is Estrogen-related receptor gamma (Homo sapiens) (UniProt P62508). In words: ATG_ERRg_TRANS: Attagene TRANS-FACTORIAL HepG2 Assay for human Estrogen-Related Receptor gamma (ERRg) (AID 2282977; active = hit-call score of the fitted dose curve at least 0.9, where 1 is the maximum;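 also: hits increase reporter signal over DMSO so potencies reflect activators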). Particulars: HepG2 Attagene TRANS reporter, ERRg transactivation. Summed up:
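HepG2 cells transiently transfected with multiplexed GAL4-UAS reporter units driven by chimeric NR-Gal4 proteins; 24 h exposure. Reporter mRNA quantified by RT-PCR, fluorescent labelling, HpaI digestion and capillary electrophoresis; gain of signal vs DMSO.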

Glucocorticoid receptor (Homo sapiens), sequence (P04150 whole entry, looked up, the tested form may be a part): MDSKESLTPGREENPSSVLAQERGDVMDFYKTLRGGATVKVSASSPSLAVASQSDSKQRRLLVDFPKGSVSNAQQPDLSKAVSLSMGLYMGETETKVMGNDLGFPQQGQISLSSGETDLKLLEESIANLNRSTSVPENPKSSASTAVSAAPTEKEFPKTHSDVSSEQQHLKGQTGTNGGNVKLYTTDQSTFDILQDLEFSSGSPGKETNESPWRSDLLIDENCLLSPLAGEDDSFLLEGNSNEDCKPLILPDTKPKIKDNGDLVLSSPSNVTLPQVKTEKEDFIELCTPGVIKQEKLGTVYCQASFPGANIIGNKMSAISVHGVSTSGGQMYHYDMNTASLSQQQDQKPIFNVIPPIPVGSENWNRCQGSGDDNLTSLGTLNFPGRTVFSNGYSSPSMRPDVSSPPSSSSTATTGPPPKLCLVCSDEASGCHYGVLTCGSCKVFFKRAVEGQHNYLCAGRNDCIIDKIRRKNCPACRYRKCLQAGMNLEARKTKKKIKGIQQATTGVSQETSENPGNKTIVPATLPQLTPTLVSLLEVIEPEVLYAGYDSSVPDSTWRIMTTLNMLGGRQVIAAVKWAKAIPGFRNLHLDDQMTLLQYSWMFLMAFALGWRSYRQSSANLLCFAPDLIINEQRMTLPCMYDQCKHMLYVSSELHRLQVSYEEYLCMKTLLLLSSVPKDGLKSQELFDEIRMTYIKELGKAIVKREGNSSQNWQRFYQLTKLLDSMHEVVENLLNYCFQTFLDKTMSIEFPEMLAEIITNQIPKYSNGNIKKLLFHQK
Hepatocyte nuclear factor 4-alpha (Homo sapiens), sequence (P41235 whole entry, looked up, the tested form may be a part): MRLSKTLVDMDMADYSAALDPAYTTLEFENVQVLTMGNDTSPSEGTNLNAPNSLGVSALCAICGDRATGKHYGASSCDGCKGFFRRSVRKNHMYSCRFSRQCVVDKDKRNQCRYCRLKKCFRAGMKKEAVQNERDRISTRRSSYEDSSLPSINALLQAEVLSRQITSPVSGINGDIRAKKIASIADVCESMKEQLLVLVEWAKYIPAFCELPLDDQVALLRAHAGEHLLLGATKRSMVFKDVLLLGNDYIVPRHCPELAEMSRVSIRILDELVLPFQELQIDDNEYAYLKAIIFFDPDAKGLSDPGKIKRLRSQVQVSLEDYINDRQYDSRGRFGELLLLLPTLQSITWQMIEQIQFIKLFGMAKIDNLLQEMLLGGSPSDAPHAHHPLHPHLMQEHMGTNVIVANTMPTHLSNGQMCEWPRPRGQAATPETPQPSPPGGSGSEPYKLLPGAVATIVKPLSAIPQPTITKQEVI
Transcriptional activator Myb (Homo sapiens), sequence (P10242 whole entry, looked up): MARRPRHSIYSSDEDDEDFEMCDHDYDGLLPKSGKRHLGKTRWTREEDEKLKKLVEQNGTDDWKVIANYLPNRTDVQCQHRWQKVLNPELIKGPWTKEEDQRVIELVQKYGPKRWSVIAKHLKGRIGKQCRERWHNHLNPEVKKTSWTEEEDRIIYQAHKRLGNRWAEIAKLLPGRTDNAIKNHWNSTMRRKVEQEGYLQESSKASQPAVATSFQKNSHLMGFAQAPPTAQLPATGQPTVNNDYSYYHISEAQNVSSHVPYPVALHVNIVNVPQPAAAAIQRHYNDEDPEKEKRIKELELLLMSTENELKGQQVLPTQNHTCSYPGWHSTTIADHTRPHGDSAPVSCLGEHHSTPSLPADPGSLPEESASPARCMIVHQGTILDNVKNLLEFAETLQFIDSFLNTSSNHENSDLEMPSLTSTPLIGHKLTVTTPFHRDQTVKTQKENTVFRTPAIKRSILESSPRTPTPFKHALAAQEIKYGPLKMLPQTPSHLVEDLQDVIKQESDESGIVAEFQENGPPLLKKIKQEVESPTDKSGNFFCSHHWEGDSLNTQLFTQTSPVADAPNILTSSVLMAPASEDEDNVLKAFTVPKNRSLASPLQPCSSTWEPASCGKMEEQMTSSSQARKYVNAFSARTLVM
X-box-binding protein 1 (Homo sapiens), sequence (P17861 whole entry, looked up): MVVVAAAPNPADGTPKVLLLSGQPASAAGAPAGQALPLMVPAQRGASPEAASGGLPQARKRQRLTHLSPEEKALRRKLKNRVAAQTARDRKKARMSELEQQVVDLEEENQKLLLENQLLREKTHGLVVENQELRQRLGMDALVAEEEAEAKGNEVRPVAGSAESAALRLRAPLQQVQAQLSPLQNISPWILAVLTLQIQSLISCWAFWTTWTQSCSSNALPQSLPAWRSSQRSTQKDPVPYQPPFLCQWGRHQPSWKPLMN
Oxysterols receptor LXR-alpha (Homo sapiens), sequence (Q13133 whole entry, looked up, the tested form may be a part): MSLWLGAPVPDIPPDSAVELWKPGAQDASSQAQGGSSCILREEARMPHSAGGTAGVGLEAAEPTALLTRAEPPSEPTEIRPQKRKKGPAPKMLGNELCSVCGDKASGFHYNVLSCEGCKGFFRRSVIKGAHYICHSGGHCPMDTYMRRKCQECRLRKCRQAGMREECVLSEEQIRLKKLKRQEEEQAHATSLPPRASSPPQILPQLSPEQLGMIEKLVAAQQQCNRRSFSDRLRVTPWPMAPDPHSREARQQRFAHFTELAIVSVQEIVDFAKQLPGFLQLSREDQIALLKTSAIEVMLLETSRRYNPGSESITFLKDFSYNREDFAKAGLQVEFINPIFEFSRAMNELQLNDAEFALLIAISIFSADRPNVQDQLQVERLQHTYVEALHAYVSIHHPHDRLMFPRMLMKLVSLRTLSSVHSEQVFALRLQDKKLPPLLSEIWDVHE
Oxysterols receptor LXR-beta (Homo sapiens), sequence (P55055 whole entry, looked up, the tested form may be a part): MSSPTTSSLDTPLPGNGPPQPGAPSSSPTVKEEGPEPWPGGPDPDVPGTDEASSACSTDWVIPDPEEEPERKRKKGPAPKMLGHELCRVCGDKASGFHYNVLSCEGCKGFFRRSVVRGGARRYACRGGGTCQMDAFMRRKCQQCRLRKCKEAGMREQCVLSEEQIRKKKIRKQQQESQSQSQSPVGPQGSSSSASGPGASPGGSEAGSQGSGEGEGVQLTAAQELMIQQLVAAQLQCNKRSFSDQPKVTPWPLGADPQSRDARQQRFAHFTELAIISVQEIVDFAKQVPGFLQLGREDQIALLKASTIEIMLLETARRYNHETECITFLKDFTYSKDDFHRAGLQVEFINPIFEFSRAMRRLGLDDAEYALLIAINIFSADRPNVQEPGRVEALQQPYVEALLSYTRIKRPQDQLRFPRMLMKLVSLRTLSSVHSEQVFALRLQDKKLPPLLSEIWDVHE
Estrogen-related receptor gamma (Homo sapiens), sequence (P62508 whole entry, looked up, the tested form may be a part): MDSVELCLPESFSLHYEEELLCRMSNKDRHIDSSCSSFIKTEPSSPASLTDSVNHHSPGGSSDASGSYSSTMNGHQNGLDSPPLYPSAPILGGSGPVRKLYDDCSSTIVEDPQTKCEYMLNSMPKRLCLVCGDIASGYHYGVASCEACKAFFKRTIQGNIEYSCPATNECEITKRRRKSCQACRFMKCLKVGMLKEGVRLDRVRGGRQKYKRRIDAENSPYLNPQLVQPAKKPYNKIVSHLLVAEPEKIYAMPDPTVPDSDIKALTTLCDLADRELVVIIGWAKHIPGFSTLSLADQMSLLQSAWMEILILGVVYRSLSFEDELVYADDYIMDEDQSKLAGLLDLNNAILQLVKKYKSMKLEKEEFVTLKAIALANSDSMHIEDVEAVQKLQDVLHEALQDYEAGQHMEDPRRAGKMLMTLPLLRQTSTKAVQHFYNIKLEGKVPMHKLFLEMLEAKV

One may read the AC50 as the concentration giving half of the maximal activity seen. Take `CCN(CC)CCOc1ccc(C(=C(Cl)c2ccccc2)c2ccccc2)cc1`: the AC50 in test [1] was 3.11 µM (active); in test [2], 11.2 µM (active); in [5], 14.8 µM (active); in test [11], 14.5 µM (active); in test [12] it was 14.7 µM (active); in [13] it was 14.8 µM (active). The result in test [1], in test [2], in test [3], in test [4], in test [5] and in test [6] was inactive. Also, the compound was called inactive in test [7], in test [8], in [9], in test [10], in test [11] and in test [12]. Moreover, the result in test [13] and in [14] was inactive.

Regarding `C=CCc1ccc(OC)c(OC)c1`, the compound was called inactive in test [15], in [1], in [2], in test [3], in test [4] and in test [5]. In addition, the compound was called inactive in test [6], in test [8], in test [9], in test [11], in [12] and in [13]. The compound was classed as inactive in test [14].

Consider `Cc1ccc(C(C)(C)C)c(O)c1`, for which the result in test [15], in test [1], in test [17], in [5], in [9] and in test [11] was inactive. Also, the outcome in [12] was inactive. Besides, the AC50 is 6.64 µM (active) in [16], 139 µM (active) in [2], 141 µM (active) in test [13] and 100 µM (active) in [14].

In the case of `CN(C)C(=O)NC1(c2ccccc2)CCN(CC[C@@]2(c3ccc(F)c(F)c3)CN(C(=O)c3ccccc3)CCO2)CC1`, the result in test [15], in [1], in [2], in test [3], in test [4] and in [5] was inactive. For the same compound, the call in test [11], in test [12], in test [13] and in test [14] was inactive.

In the case of `Cc1occc(=O)c1O`, the compound was called inactive in [15], in test [1], in [2], in test [3], in [8] and in [11]. The call in [12], in test [13] and in test [14] was inactive.

For `CC(C)COC(=O)CCCCC(=O)OCC(C)C`, the outcome in [15], in test [1], in test [2], in test [3], in test [5] and in test [7] was inactive. The compound was classed as inactive in [8], in [10], in test [11], in test [12], in test [13] and in test [14].
